The structures appear in SMILES notation. “And” between values parts separate entries of the source, which are not always exact repeats. Identical values can stand only once. Inconclusive results are not listed. A call without a number means that no potency is given here. The source made the active and inactive calls. Calls come from the whole dose curve; as a rule, active = well fitted cell-killing curve with a large enough effect in the repeat runs; inconclusive = weak or mixed curves, or effect the other way; inactive = flat fitted curve, though single readings scatter.
Potency is the fitted concentration of half-maximal effect.

This experiment in a line: qHTS assay to identify small molecule antagonists of the androgen receptor (AR) signaling pathway using the MDA cell line - cell viability counter screen (AID 743041; note: nearly all actives have a fitted effect of over 45% in size). The conditions noted are these: MDA-kb2 viability, CellTiter-Fluor, 16 h, cells co-treated with R1881 androgen agonist; series mostly up to 70.3 µM. An excerpt:
National Center for Advancing Translational Sciences [NCATS]
NIH Chemical Genomics Center [NCGC]
U.S. Environmental Protection Agency [EPA]
National Institutes of Environmental Health Sciences [NIEHS]
National Toxicology Program [NTP]
U.S. Food and Drug Administration [FDA]
Androgen receptor (AR), a nuclear hormone receptor, plays a critical role in AR-dependent prostate cancer and other androgen related diseases. Endocrine disrupting chemicals (EDCs) and their interactions with steroid hormone receptors like AR may cause disruption of normal endocrine function as well as interfere with metabolic homeostasis, reproduction, developmental and behavioral functions. To identify the compounds that inhibit AR signaling, MDA-kb2 AR-luc cell line (from ATCC, deposited by Wilson et al.) was used to screen the Tox21 10K compound library. MDA-kb2 AR-luc cell line is human breast carcinoma cell line that was stably transfected with a luciferase reporter gene under control of the MMTV promoter containing response elements for both androgen receptor (AR) and glucocorticoid receptor (GR). The cytotoxicity of the Tox21 compound library against the MDA-kb2 AR-luc cell line was tested in parallel by measuring the cell viability using CellTiter-Fluor assay (Promega, Madison, WI) in the same wells.
Tox21 Assay Protocol Summary:
MDA-kb2 AR-luc cells were dispensed at 3,000 cells/4 uL/well of culture medium into white wall/solid-bottom 1536-well plates using a Multidrop Combi (ThermoFisher Scientific, Waltham, MA) dispenser. After the assay plates were incubated at a 37C and 0% CO2 for 5 hr, 23 nL of compounds dissolved in DMSO, positive controls or DMSO only was transferred to the assay plate by a Pintool station (Kalypsys, San Diego, CA), followed by addition of 1 uL of agonist (R1881) in culture medium using a Bioraptr Flying Reagent Dispenser (FRD) workstation (Beckman Coulter, Indianapolis, IN, USA). The plates were incubated at a 37C and 0% CO2 for 16 h. After 15.5 h incubation, 1uL of CellTiter-Fluor reagent (Promega) was added using a Bioraptr FRD to each plate for measuring cytotoxicity. The fluorescence intensity was quantified on a ViewLux plate reader (PerkinElmer, Shelton, CT) following 30 min incubation at 37C and 0% CO2.
In the case of `C=CC(=O)OCCO`, the Potency result is “inactive”. Turning to `O=Cc1ccco1`, the Potency result is “inactive”. As for `CCN(N=O)C(N)=O`, the entry is “inactive”. The result for `OCC(O)CO` reads “inactive”; that for `Clc1nc(Cl)nc(Cl)n1`, “inactive”.

As for `Cc1ccc2c(c1N)C(=O)c1ccccc1C2=O`, the Potency result is “inactive”. For `CCC(C)(c1ccc(O)cc1)c1ccc(O)cc1`, the Potency result is “inactive”. Take `CCN(CC)C(=O)SCc1ccc(Cl)cc1`: the Potency result is “inactive”. Turning to `O=[N+]([O-])c1c(Cl)c(Cl)c(Cl)c(Cl)c1Cl`, the Potency entry was “inactive”. For the compound `CCc1cccc(CC)c1N(COC)C(=O)CCl`, the Potency result is “inactive”. Turning to `CCC(=O)O[C@H]1CC[C@H]2[C@@H]3CCC4=CC(=O)CC[C@]4(C)[C@H]3CC[C@]12C`, the Potency result was “inactive”. With `CCCCCCOC(=O)c1ccccc1C(=O)OCCCCCC`, the Potency result was “inactive”.

Take `COC(=O)c1sccc1S(=O)(=O)NC(=O)Nc1nc(C)nc(OC)n1`: the Potency result was “inactive”.

As for `CCOC(=O)C(C)OC(=O)c1cc(Oc2ccc(C(F)(F)F)cc2Cl)ccc1[N+](=O)[O-]` (stereo not given), the Potency result was “inactive”. Take `CCCCCCCCCCCOC(=O)c1ccccc1C(=O)OCCCCCCCCCCC`: the Potency entry is “inactive”. For the compound `N#CC(Br)Br`, the Potency result was “inactive”. Regarding `CC(C)NC(C)C`, the Potency entry was “inactive”.

As for `NCc1cccnc1`, the Potency entry was “inactive”. As for `CCC(C)c1ccc(O)cc1` (stereo not given), the Potency entry is “inactive”. The result for `Brc1ccc(Oc2cc(Br)c(Br)cc2Br)c(Br)c1` reads “inactive”; that for `Nc1ccncc1`, “inactive”; that for `CCCCCCCCC(=O)NCc1ccc(O)c(OC)c1`, “inactive”.

For the compound `O=C(O)CC[N+](=O)[O-]`, the Potency result was “inactive”. The result for `CC(C)(c1cc(Cl)c(O)c(Cl)c1)c1cc(Cl)c(O)c(Cl)c1` reads “inactive”.

Regarding `COc1ccc(C=O)cc1`, the Potency entry is “inactive”. As for `CN(C)c1ccc(C(=O)c2ccc(N(C)C)cc2)cc1`, the Potency entry was “inactive”. Take `Cc1cc(Cl)ccc1OCCCC(=O)O`: the Potency entry was “inactive”. With `C[C@]12CCC(=O)C[C@@H]1CC[C@@H]1[C@@H]2CC[C@]2(C)[C@@H](O)CC[C@@H]12`, the Potency result is “inactive”. As for `c1ccc(-c2cccc(-c3ccccc3)c2)cc1`, the entry is “inactive”; as for `O=C1C=CC(=O)C=C1`, “inactive”.

As for `O=[N+]([O-])c1ccc(O)c([N+](=O)[O-])c1`, the Potency was 30.8 µM (active) and 61.1 µM (active). In the case of `c1nc[nH]n1`, the Potency result is “inactive”. With `ClC1C(Cl)C(Cl)C(Cl)C(Cl)C1Cl` (stereo not given), the Potency entry was “inactive”.

With `CCOCN(C(=O)CCl)c1c(C)cccc1CC`, the Potency result was “inactive”. Regarding `CC(C)(OOC(C)(C)c1ccccc1)c1ccccc1`, the Potency entry was “inactive”. Turning to `CCCCC(CC)COC(=O)Cl` (stereo not given), the Potency result was “inactive”. In the case of `Nc1c(Cl)cc([N+](=O)[O-])cc1Cl`, the Potency result is “inactive”. `O=S(=O)(Oc1ccc(Cl)cc1)c1ccc(Cl)cc1`: the Potency result is “inactive”. As for `CCCCCCCCOC(=O)c1ccccc1C(=O)OCCCCCCCC`, the entry is “inactive”; as for `N#CCCCl`, “inactive”.

The values above are taken from PubChem BioAssay (Tox21).
